# MITF TRPM1 HTS: activators of MITF-driven TRPM1 promoter activity in SK-MEL-5 cells. SK-MEL-5 TRPM1-promoter luciferase, 24 h; % of positive control, neutral wells = 0. activation, % at 12.5 µM. 300,000 compounds, 0.75% hits. AID 588334;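 active means mean activation of at least 80% with every replicate also reaching 80%; inconclusive means mean reaches 80% but some replicate falls short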;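 further: 0% = neutral control wells and 100% = parthenolide positive control wells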
# INS-1E GSIS act: GLuc luminescence reporter in INS-1E cells, primary screen for activators of glucose-dependent secretion of insulin; INS-1E GLuc reporter insulin secretion, 2-3 h; activation, % at 16.6 µM; 370,000 compounds, 0.61% hits; AID 743287;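 active means lowest replicate activation of at least 40%, so every replicate reaches that level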;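 further: 0% = median of neutral control wells and 100% = median of IBMX positive control wells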
# NSD2 inh: blocks human histone methyltransferase NSD2 | O96028 | NSD2 peptide methylation, AlphaScreen, 120 min | inhibition, % at 12.5 µM | 310,000 compounds, 0.54% hits | AID 743445
# miR122 inh: miR-122 inhibition in Huh7 cells | Huh7 miR-122 Renilla luciferase sensor, 48 h; neutral wells = 0, positive control = 100 | activation (reporter increase), % at 12.5 µM | 340,000 compounds, 0.3% hits | AID 602342;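 active means mean replicate activation score at least 90 and every replicate individually at or above 90; inconclusive means only one of the two criteria met; inactive means neither criterion met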;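 further: higher luciferase means less miR-122 activity so hits act as miR-122 inhibitors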
# Wnt bcat act: Wnt/beta-catenin pathway activation; AID 743398; 300,000 compounds, 1.2% hits; Wnt/beta-catenin reporter cell assay, activator, plate reader; activation, % at 9.35 µM; in the data active means activation above about 30%, passing the limit was not always enough; inconclusive means no clear call, values can overlap the other calls;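 further: 0% = neutral control wells and 100% = positive control wells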
# DYRK1A inh: inhibitors of rat Dyrk1A kinase. ADP-Glo luminescence, NFATc1 peptide. inhibition, % at 12.5 µM. Q63470. 310,000 compounds, 0.43% hits;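 further: plate controls were vehicle with enzyme for no effect and no enzyme for full effect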
# Starred values were filed as active, the others as inactive; ? = inconclusive; / = not tested or not shown; [ ] = remark or other dose. An excerpt weighted towards active compounds, which were near 2.4% of everything screened. Unless noted, no stated cut-off is given here; in the data, active means inhibition above about 50%; inactive means the rest.
SMILES,MITF TRPM1 HTS,INS-1E GSIS act,NSD2 inh,miR122 inh,Wnt bcat act,DYRK1A inh
CC(C)NC(=O)N(C)C[C@@H]1Oc2c(N)cccc2C(=O)N(C)C[C@H]1C,/,-6,/,/,/,/
O=C(O)c1ccc(-c2nc(-c3ccc(Cl)cc3Cl)cs2)cc1,?,-2,3,15,4,12
O=S(=O)(Nc1ccc2cn[nH]c2c1)c1cc(Br)ccc1Br,-8,/,/,180*,-4,/
Cc1cccc2cc(/C=N/Nc3ccc(C(=O)O)cc3)c(Cl)nc12,153*,-16,/,/,38*,/
Cc1c(P(=S)(c2ccccc2)c2ccccc2)[n+]2ccccc2n1C/C=C/c1ccccc1,/,243*,/,-18,-7,/
CCCCOc1ncnc2c1[nH]c1ccc(C)cc12,/,4,0,-16,43*,/
Cc1ccc(SCC(=O)NC(=O)NCCC(C)C)c(C)c1,7,-10,-1,9,41*,1
CO[C@H]1CN(C)C(=O)c2cc(NC(=O)C3CCC3)ccc2OC[C@H](C)NC[C@@H]1C,/,1,/,1[16.7 µM],/,/
COc1ccc(/C=C2/C(=O)OCc3cc(OC)c(OC)cc32)cc1,0,113*,5,/,/,44
COc1ccc(NC(=O)c2cc(-c3cccs3)on2)cc1OC,32,/,-4,1,/,15
CNc1nc(N)c(C(=O)C(C)(C)C)s1,-6,47*,2,-2,/,4
O=C(Nc1ccccc1Cl)Nc1ccccc1Cl,39,33,0,0,13,3
CCNC(=O)C[C@H]1CC[C@H]2[C@H](COc3ccc(NC(=O)c4cc(C)on4)cc3C(=O)N2C)O1,/,7,/,5[16.7 µM],/,/
Cc1cccc(NC(=O)C2C3C=CC4(O3)C2C(=O)N(CCCN2CCCC2)C4C(=O)NC2CCCC(C)C2C)c1 (stereo not drawn),1,6,3,-5,-1,-2
O=C(Nc1ccc(N2CCOCC2)cc1N1CCOCC1)c1cccs1,/,/,3,-7,16,1
N/C(=N\OC(=O)COc1ccc2ccccc2c1Br)c1ccccn1,?,10,-1,26,44*,1
COc1ccc(Cn2c(C3CC3)nc3ccc(NC(=O)C4CC4)cc3c2=O)cc1,118*,/,-2,-10,17,5
Cc1ccc(C)c(NC(=O)Cn2cnc3c(oc4ccccc43)c2=O)c1,-14,6,-4,0,0,-14
COc1cc(CNC(C)(C)CO)cc(Br)c1OCc1ccccc1,23,0,-2,2,1,1
CN1C(=O)c2cc(NC(=O)Cc3cccs3)ccc2OC[C@H]2O[C@H](CC(=O)NCCc3ccncc3)CC[C@H]21,/,7,/,/,/,/
Cc1cnc(NC(=O)CN2CCN(c3ccccn3)CC2)s1,15,0,5,177*,-8,2
Cc1ccc(/C=N/N(C)S(=O)(=O)c2ccc(C)cc2)cc1,-29,2,17,5,1,0
C[C@@H]1CN([C@H](C)CO)C(=O)c2cc(NC(=O)Nc3ccc(C(F)(F)F)cc3)ccc2O[C@H]1CN(C)S(C)(=O)=O,/,15,/,-2[16.7 µM],/,/
CN(C)c1ccc(C(CNC(=O)c2ccc(Br)o2)N2CCCC2)cc1 (stereo not drawn),/,/,6,/,/,/
COc1ccc2c3c(n(C)c2c1)[C@@H](CO)NCC31CN(C(=O)c2ccccc2)C1,/,6,/,/,/,/
SMILES,MITF TRPM1 HTS,INS-1E GSIS act,NSD2 inh,miR122 inh,Wnt bcat act,DYRK1A inh
N#CC1c2ccccc2-c2ccccc2N1C(=O)c1ccccc1 (stereo not drawn),/,21,-4,98*,-3,/
O=C(NCCc1c[nH]c2ccccc12)c1ccc2c(c1)OCO2,68,23,4,/,-1,8
COc1ccc(C(=O)CCS(=O)(=O)c2ccc(C)cc2)cc1,0,9,3,/,2,2
Oc1nc(Nc2ccccc2)sc1/C=C1\C=Nc2ccccc21,88*,-11,/,8,23,4
C(=N\N(c1ccccc1)c1ccccc1)/c1ccc2c(c1)OCO2,-6,-32,0,/,-7,-1
CCCc1cc(-c2ccc3c(c2)COc2c4ccccc4nn2-3)on1,?,/,/,2,36*,17
Cc1noc(C)c1S(=O)(=O)N(C)C[C@@H]1Oc2ccc(NC(=O)Nc3cccc4ccccc34)cc2CC(=O)N([C@H](C)CO)C[C@@H]1C,/,0,/,-4[16.7 µM],/,/
CN(C)c1ccc(N=Nc2ccc3ncccc3c2)cc1,15,16,0,-5,3,0
CCOC(=O)c1c(NC(=O)Cn2nc(C(F)(F)F)cc2C)sc(C)c1C,-11,61*,-2,4,-4,7
C/C=C/c1ccc2c(c1)O[C@@H](CN(C)C(=O)Nc1cccc(F)c1)[C@H](C)CN([C@@H](C)CO)S2(=O)=O,/,-17,/,4[16.7 µM],/,/
CO[C@H]1CN(C)C(=O)c2cc(NC(=O)Nc3cc(Cl)cc(Cl)c3)ccc2OC[C@H](C)NC[C@@H]1C,/,5,/,-32[16.7 µM],/,/
O=C(C[C@@H]1CC[C@@H](NC(=O)C2CC2)[C@H](CO)O1)NCc1ccccc1Cl,/,-4,/,/,/,/
CC(=O)Nc1cccc(OCc2ccc([N+](=O)[O-])cc2)c1,/,-2,0,/,43*,/
CCOC(=O)c1ccccc1NC(=O)/C=C/C(=O)O,1,15,-1,-5,-2,-3
Cc1ccc(/C(=N/Nc2ncnc3ccccc23)C(=O)O)cc1,-4,4,-4,1,44*,5
O=C(Nc1ccc(NC(=O)c2cccs2)cc1Cl)c1ccco1,61,13,-5,/,46*,5
O=C1c2ccccc2C(=O)N1OCCOCCOCCON1C(=O)c2ccccc2C1=O,-10,/,0,28,45*,-4
CN(C)C(=S)Nc1ccc(Cl)cc1,/,/,-2,0,1,10
CCS(=O)(=O)Nc1ccc2c(c1)C(=O)N(C)[C@@H]1CC[C@@H](CC(=O)N[C@@H]3CCN(Cc4ccccc4)C3)O[C@H]1CO2,/,8,/,/,/,/
CCNC(=O)C[C@H]1CC[C@H]2[C@@H](COc3ccc(NC(=O)c4cc(C)on4)cc3C(=O)N2C)O1,/,-3,/,13[16.7 µM],/,/
CCCCOc1ccc(-c2nc(-c3cccnc3)no2)cc1,99*,/,0,-4,/,3
CO[C@@H]1CN(C)C(=O)c2ccc(NS(=O)(=O)c3ccccc3C)cc2OC[C@H](C)NC[C@@H]1C,/,-1,/,-4[16.7 µM],/,/
COc1ccc(-c2nnc(SCC(=O)Nc3cc(C)on3)n2C)cc1OC,2,65*,0,3,-1,7
CO[C@H]1CN(C)C(=O)c2cc(NC(C)=O)ccc2OC[C@@H](C)N(C(=O)c2ccccn2)C[C@@H]1C,/,1,/,-21[16.7 µM],/,/
CCN(C(=O)C12CC3CC(CC(C3)C1)C2)C1CCS(=O)(=O)C1 (stereo not drawn),-3,59*,/,2,2,15
SMILES,MITF TRPM1 HTS,INS-1E GSIS act,NSD2 inh,miR122 inh,Wnt bcat act,DYRK1A inh
Fc1cccc(F)c1/C=C/c1ccc2ccccc2n1,-6,-12,-1,0,/,3
O=C(O)c1ccc2c(c1)C(=O)N(c1ccc(C(=O)OCC(=O)c3ccccc3)cc1)C2=O,/,2,-5,-2,47*,1
O=C(OCC(=O)N1CCN(Cc2ccccc2)CC1)c1cc(Cl)ccc1[N+](=O)[O-],-1,-18,/,-5,37*,0
O=C(NC(=S)Nc1cccnc1Cl)c1ccc(F)cc1,53,13,3,2,37*,8
CO[C@H]1CN(C)C(=O)c2cc(NC(=O)CC(F)(F)F)ccc2OC[C@H](C)N(CC2CC2)C[C@@H]1C,/,0,/,/,/,/
Cc1cc(NC(=O)c2cccc(S(=O)(=O)N3CCOCC3)c2)no1,10,/,1,6,-3,0
CCn1c(C(=O)OC)cc2c1ccn2-c1ccc(F)cc1,121*,/,8,2,84*,1

# Assay outcomes as filed in PubChem BioAssay.
